Eleven compounds from PubChem BioAssay (Tox21) can be followed below.

Test [1] in a line: qHTS RealTime-Glo MT Cell Viability Assay in HEK293 cells - 0 hour (AID 1224880). Further: top concentration of the series differs between compounds; nearly all actives have a fitted effect of over 45% in size. In a few lines:
(§1)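 Measured as luminescence from the same continuously cultured HEK293 wells at successive time points (0, 8, 16, 24, 32, 40 h) after compound addition. Reagent present from seeding; dosing at 5 h; incubation 37 C.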
On the technique in general: qHTS replaces the single test concentration by a dilution series.

Test [2] can be described thus: A CellTox Green Cytotoxicity Assay to monitor cytotoxicity in HepG2 cells - 0 hour (AID 1224882). Further: nearly all actives have a fitted effect of over 35% in size. The procedure, abridged: (§2)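 Fluorescent DNA-binding dye, 600 HepG2 cells/well, 5 h preincubation then compound in DMSO; same plates read at 0–40 h, 37 C.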
Test [3] in a line: A CellTox Green Cytotoxicity Assay to monitor cytotoxicity in HepG2 cells - 32 hour (AID 1224883). Further: nearly all actives have a fitted effect of over 50% in size. The procedure, abridged:
as §2

The nature of test [4]: A CellTox Green Cytotoxicity Assay to monitor cytotoxicity in HEK293 cells - 8 hour (AID 1224884). Further: nearly all actives have a fitted effect of over 35% in size. The procedure, abridged:
(§3)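 Homogeneous no-lysis format: HEK293 cell suspension mixed with CellTox Green reagent, seeded, incubated 5 h at 37 C/5% CO2, then dosed by pintool with compound in DMSO.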

A short description of test [5]: qHTS RealTime-Glo MT Cell Viability Assay in HepG2 cells - 16 hour (AID 1224885). Further: nearly all actives have a fitted effect of over 50% in size. In a few lines: (§4)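 Cells + NanoLuc/prosubstrate dispensed (600 cells/well) → 5 h at 37 C/5% CO2 → compounds in DMSO transferred → 40 h incubation at 37 C, luminescence read at 0, 8, 16, 24, 32, 40 h.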
The nature of test [6]: qHTS RealTime-Glo MT Cell Viability Assay in HEK293 cells - 24 hour (AID 1224886). Further: top concentration of the series differs between compounds; nearly all actives have a fitted effect of over 50% in size. In a few lines: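 Tox21 10K qHTS, HEK293, 600 cells/well, RealTime-Glo reagent co-dispensed with cells; 5 h preincubation, compound by pintool, 37 C, luminescence at 0–40 h.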
The nature of test [7]: qHTS RealTime-Glo MT Cell Viability Assay in HEK293 cells - 8 hour (AID 1224887). Further: nearly all actives have a fitted effect of over 50% in size. Further: potency means the concentration at half of the fitted maximal effect. On activity change, negative = cytotoxicity: top concentration of the series differs between compounds. In a few lines:
as §1

Test [8] is described as follows: qHTS RealTime-Glo MT Cell Viability Assay in HepG2 cells - 0 hour (AID 1224889). Further: nearly all actives have a fitted effect of over 50% in size. In a few lines: as §4
The nature of test [9]: A CellTox Green Cytotoxicity Assay to monitor cytotoxicity in HepG2 cells - 8 hour (AID 1224890). Further: nearly all actives have a fitted effect of over 45% in size. In a few lines: as §2
The nature of test [10]: qHTS assay to identify small molecule antagonists of the estrogen receptor alpha (ER-alpha) signaling pathway using the BG1 cell line in the presence of 0.1 nM 17-beta-estradiol - cell viability counter screen (AID 1259241). Further: nearly all actives have a fitted effect of over 40% in size. The procedure, abridged: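 Live-cell protease activity (CellTiter-Fluor fluorescence, 30 min) was read in the same wells after VM7Luc4E2 cells had been exposed to compounds with 0.1 nM 17beta-estradiol for 22 hr at 37C.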

Test [11] in a line: qHTS assay to identify small molecule antagonists of the androgen receptor (AR) signaling pathway using the MDA cell line in the presence of 0.5 nM R1881 - cell viability counter screen (AID 1259242). Further: nearly all actives have a fitted effect of over 45% in size. The procedure, abridged: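 Human breast carcinoma MDA-kb2 cells, cultured without CO2, receive compounds alongside 0.5 nM (final) R1881 agonist. After 16 hr at 37C, viability is taken as live-cell protease signal.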

Test [12] has as its target Estrogen receptor (Homo sapiens) (UniProt P03372). In words: qHTS assay to identify small molecule antagonists of the estrogen receptor alpha (ER-alpha) signaling pathway using the BG1 cell line in the presence of 0.1 nM 17-beta-estradiol (AID 1259244). Further: nearly all actives have a fitted effect of over 50% in size. In a few lines: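 Seeding of stripped-serum-adapted VM7Luc4E2 cells, 24 h attachment, compound transfer, then 0.1 nM final 17beta-estradiol; after 22 h incubation, ONE-Glo reagent and luminescence reading.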

A short description of test [13]: qHTS assay to identify small molecule HDAC inhibitors (AID 1259364). Further: potency means the concentration at half of the fitted maximal effect.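 Further: wild-type HCT-116 cells with endogenous class I/II HDAC activity; nearly all actives have a fitted effect of over 45% in size.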 On activity change, negative = inhibition: top concentration of the series differs between compounds. In a few lines: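 After a 2 hr compound incubation (37C, 5% CO2), HCT-116 cells seeded at 1,500/well the day before received HDAC-Glo reagent; signal read as luminescence after 30 min at room temperature.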
A short description of test [14]: qHTS assay to identify small molecule HDAC inhibitors - cell viability counter screen (AID 1259365). The procedure, abridged:
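HCT-116 (wild type), 1,500 cells/well, overnight 37C/5% CO2; compound in DMSO 2hr; CellTiter-Glo 30min RT; luminescence read.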

The nature of test [15]: qHTS assay to identify small molecule agonists of the sonic hedgehog signaling (Shh) pathway - cell viability counter screen (AID 1259366). Further: nearly all actives have a fitted effect of over 50% in size. In a few lines:
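CellTiter-Fluor fluorescence read-out, 1 hr at 37C, added after 23hr compound exposure. Cells: 3T3 Gli1-Luc, an NIH/3T3 clone with stably integrated Gli1-Luc reporter, plated 4hr before compound.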

The nature of test [16]: qHTS assay to identify small molecule antagonists of the sonic hedgehog signaling (Shh) pathway - cell viability counter screen (AID 1259367). Further: nearly all actives have a fitted effect of over 55% in size. In a few lines:
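Conditioned medium drove Shh signaling in 3T3 Gli1-Luc cells exposed to compounds at 37C and 5% CO2. Viability was determined from CellTiter-Fluor fluorescence, with reagent incubated 1 hr after 23 hr of treatment.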

A short description of test [17]: A CellTox Green Cytotoxicity Assay to monitor cytotoxicity in HEK293 cells - 16 hour (AID 1224888). Further: nearly all actives have a fitted effect of over 35% in size. The procedure, abridged: as §3
Test [18] in a line: A CellTox Green Cytotoxicity Assay to monitor cytotoxicity in HEK293 cells - 32 hour (AID 1224881). Further: nearly all actives have a fitted effect of over 40% in size. In a few lines: as §3
A short description of test [19]: qHTS assay to identify small molecule phospholipidosis (PLD) inducers (AID 1259344; active means well fitted curve in the direction sought with a large enough effect; an effect the other way counts as inactive or inconclusive). The procedure, abridged: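 After 4 h attachment on collagen I, HepG2 cells were dosed with compound alongside LipidTOX Red, kept 24 h at 37 C, fixed, and imaged for lamellar phospholipid pits.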
Test [20] addresses Androgen receptor (Homo sapiens) (UniProt P10275). In words: qHTS assay to identify small molecule antagonists of the androgen receptor (AR) signaling pathway using the MDA cell line in the presence of 0.5 nM R1881 (AID 1259243). Further: nearly all actives have a fitted effect of over 50% in size. In a few lines: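 Cells: MDA-kb2 (MMTV-luc). Stimulus: 0.5 nM R1881. Time: 16 hr, 37C, no CO2. Detection: ONE-Glo luminescence after 30 min at RT.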

A number with no mark means an inactive call. Results filed as inconclusive are left out. Active and inactive are the calls of the source. Unless noted, the call rests on the fitted dose curve; in most records, active means well fitted curve in the direction sought with a large enough effect in the repeat runs; inconclusive means weak or mixed curves; inactive means no such curve, though single readings can be large; an effect the other way counts as inactive or inconclusive.
On the % scale 0 is the no-effect control and ±100 the full control effect.

Chain of Estrogen receptor (Homo sapiens) (P03372 whole entry, looked up): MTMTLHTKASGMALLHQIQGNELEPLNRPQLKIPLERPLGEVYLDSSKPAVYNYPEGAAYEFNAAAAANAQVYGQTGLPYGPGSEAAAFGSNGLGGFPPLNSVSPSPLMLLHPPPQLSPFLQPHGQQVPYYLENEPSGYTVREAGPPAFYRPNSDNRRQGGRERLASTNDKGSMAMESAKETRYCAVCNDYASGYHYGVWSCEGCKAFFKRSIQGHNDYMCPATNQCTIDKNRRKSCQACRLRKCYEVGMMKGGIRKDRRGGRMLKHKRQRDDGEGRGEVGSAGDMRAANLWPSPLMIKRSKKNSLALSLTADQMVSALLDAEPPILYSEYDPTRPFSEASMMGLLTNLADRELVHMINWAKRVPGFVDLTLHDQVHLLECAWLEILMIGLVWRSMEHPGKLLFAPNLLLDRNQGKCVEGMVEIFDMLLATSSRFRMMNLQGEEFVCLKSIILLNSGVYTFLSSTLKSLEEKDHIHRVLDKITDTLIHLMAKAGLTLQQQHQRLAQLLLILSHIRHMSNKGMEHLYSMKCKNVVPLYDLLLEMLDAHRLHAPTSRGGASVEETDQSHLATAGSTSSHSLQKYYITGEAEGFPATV
Chain of Androgen receptor (Homo sapiens) (P10275 whole entry, looked up): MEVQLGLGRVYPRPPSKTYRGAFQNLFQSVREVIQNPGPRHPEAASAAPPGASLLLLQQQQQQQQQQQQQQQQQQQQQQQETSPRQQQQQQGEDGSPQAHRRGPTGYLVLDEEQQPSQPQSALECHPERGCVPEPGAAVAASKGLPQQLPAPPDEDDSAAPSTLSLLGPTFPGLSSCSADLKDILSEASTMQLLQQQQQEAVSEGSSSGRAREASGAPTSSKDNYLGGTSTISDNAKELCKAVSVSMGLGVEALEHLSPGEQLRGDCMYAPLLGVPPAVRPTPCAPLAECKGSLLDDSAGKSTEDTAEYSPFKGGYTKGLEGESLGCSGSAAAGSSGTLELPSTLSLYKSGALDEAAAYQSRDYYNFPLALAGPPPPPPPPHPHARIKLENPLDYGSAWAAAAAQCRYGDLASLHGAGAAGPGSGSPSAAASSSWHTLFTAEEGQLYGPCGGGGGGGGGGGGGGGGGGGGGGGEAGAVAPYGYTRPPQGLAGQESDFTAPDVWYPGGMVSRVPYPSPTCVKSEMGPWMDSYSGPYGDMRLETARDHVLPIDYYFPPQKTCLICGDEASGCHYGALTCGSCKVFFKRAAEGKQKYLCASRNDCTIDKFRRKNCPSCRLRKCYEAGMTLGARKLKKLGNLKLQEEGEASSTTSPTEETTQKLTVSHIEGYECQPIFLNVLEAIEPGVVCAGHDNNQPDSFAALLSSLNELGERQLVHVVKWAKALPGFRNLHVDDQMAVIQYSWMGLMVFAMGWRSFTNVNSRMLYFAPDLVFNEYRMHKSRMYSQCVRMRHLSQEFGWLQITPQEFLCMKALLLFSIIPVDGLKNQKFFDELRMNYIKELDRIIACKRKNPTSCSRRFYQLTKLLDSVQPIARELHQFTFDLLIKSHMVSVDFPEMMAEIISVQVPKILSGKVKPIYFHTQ

For the compound `NC(=O)Nc1nc2ccccc2[nH]1`, the result in [1], in [5], in test [10], in test [11], in test [12] and in [14] was inactive. Also, the call in test [16] was inactive. For the same compound, the Potency entry in test [2], in [3], in [4], in test [6], in test [7] and in [8] was “inactive” each time. The Potency entry in test [9], in test [13] and in [15] was “inactive” in each case.

In the case of `CCCCC1CCCCC(=O)O1` (stereo not drawn), the compound was classed as inactive in test [1], in test [5], in test [10], in test [11], in test [12] and in [14]. Further, the compound was called inactive in [16]. In addition, the Potency result in test [3], in test [4], in [7], in test [17], in test [8] and in test [9] was “inactive” in each case. In addition, the Potency entry in test [13] and in [15] was “inactive” each time.

On to `Nc1ccc2cc(S(=O)(=O)O)ccc2c1`, for which the call in [1], in test [5], in test [10], in test [11], in [12] and in [14] was inactive. Also, the outcome in [16] was inactive. The Potency result in [2], in [3], in test [4], in test [7], in test [17] and in test [8] was “inactive” throughout. Further, the Potency result in test [9] and in [13] was “inactive” throughout.

Consider `CC1=CC(=O)CCC1`, for which the call in test [1], in test [5], in test [10], in test [11], in test [14] and in [16] was inactive. In addition, the Potency entry in test [2], in test [3], in test [4], in [7], in [17] and in [8] was “inactive” each time. The Potency result in test [9], in test [13] and in test [15] was “inactive” each time.

For `Fc1ccccc1-c1ccccc1`, the call in [1], in test [5], in test [10], in test [11], in test [14] and in test [16] was inactive. The Potency entry in test [2], in test [4], in test [7], in test [17], in test [8] and in test [9] was “inactive” each time. The Potency result in test [15] is “inactive”.

For the compound `CCC(=O)/C=C/c1ccc(OC)cc1`, the compound was called inactive in test [1], in test [5], in test [10], in test [11], in test [12] and in test [14]. Further, in test [16], the result was inactive. The Potency entry in test [3], in [4], in test [6], in [7], in [17] and in test [8] was “inactive” each time. Moreover, the Potency entry in [9] and in [15] was “inactive” each time. In [13], the Potency is 24.3 µM (active).

Take `CCn1c(=O)c2c(nc(/C=C/c3ccc(OC)c(OC)c3)n2C)n(CC)c1=O`: the result in [1], in test [10], in test [11], in [14] and in test [16] was inactive. Also, the Potency result in [2], in test [3], in test [4], in test [17], in test [9] and in test [13] was “inactive” each time. The Potency entry in [15] is “inactive”. In addition, the Potency in test [7] was 1.51 µM (active).

Take `OC1OC[C@@H](O)[C@H](O)[C@H]1O` (stereo partly drawn): the compound was classed as inactive in [1], in test [5], in test [10], in [11], in [14] and in test [16]. The Potency result in test [2], in [3], in test [4], in test [6], in test [7] and in test [17] was “inactive” in each case. Moreover, the Potency entry in test [8], in [9] and in test [13] was “inactive” in each case.

As to `CCCCCC[C@@H](CCC)C(=O)O`, the Potency entry in test [18], in test [2], in test [3], in [4], in test [6] and in test [7] was “inactive” throughout. The Potency entry in test [17], in test [8], in [9], in [19] and in test [13] was “inactive” each time. Moreover, the result in test [10], in test [11], in test [12], in test [14] and in [16] was inactive.

As to `O=C(O)c1ccccc1S`, the call in [1], in test [10], in test [11], in [14] and in test [16] was inactive. Besides, the Potency entry in test [2], in [3], in test [6], in [7], in [17] and in [8] was “inactive” each time. Besides, the Potency entry in test [9], in test [19] and in test [15] was “inactive” each time.

In the case of `C1CCCCCCCCCCC1`, the cytotoxicity increase was -37.3% [at 15.8 µM] in test [18], -10.5% [at 15.8 µM] in [3], -28.5% [at 15.8 µM] in test [4] and -1.99% [at 15.8 µM] in [9]. Also, the cytotoxicity in test [2] was -1.21% [at 15.8 µM]. In addition, the activity change, negative = cytotoxic in test [5] is -3.94% [at 15.8 µM]. Moreover, the activity change in test [17] is -33.7% [at 15.8 µM, stronger effect = higher value]. The activity change, negative = cytotoxicity is -19.7% [at 15.8 µM] in [8], -5.47% [at 19 µM] in [10] and -1.94% [at 19 µM] in test [14]. Moreover, the viability change, negative = cytotoxic is 10.4% [at 19 µM] in test [11], 0.953% [at 19 µM] in test [15] and -0.0913% [at 19 µM] in test [16]. In addition, in [20], the Potency entry is “inactive”. In addition, the activity change, negative = inhibition in [13] is 3.38% [at 19 µM].
